Values joined by “and” are separate entries in the source; they are usually repeats but may differ in a detail not shown here. Equal entries are not always repeated. About 6,500 (4.3%) of roughly 150,000 compounds were called active. About 12% were inconclusive and are not listed. The sample as a whole holds a higher share of actives than the screen did. Unmarked numbers belong to inactive results. The call rests on the fitted dose curve; in most records, active means well fitted inhibition curve with a large enough effect (not every such curve was filed as active); inconclusive means small, poorly fitted or top-dose-only effect, or another doubt; inactive means no such curve, though single readings can be large or run the other way.
On the % scale 0 is the no-effect control and ±100 the full control effect; potency means the concentration at half of the fitted maximal effect.

Chain of 15-hydroxyprostaglandin dehydrogenase [NAD(+)] (Homo sapiens) (P15428 whole entry, looked up): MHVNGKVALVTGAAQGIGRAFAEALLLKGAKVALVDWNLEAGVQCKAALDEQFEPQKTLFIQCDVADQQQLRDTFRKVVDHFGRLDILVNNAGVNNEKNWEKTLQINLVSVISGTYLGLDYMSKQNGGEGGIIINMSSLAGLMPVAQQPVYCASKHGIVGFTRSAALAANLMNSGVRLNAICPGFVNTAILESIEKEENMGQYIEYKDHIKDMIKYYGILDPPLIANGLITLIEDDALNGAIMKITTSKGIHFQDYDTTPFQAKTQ

The assay concerns the target 15-hydroxyprostaglandin dehydrogenase [NAD(+)] (Homo sapiens) (UniProt P15428). Put plainly: qHTS Assay for Inhibitors of HPGD (15-Hydroxyprostaglandin Dehydrogenase). The note with it: purified HPGD, NADH fluorescence kinetic, PGE2 substrate; activity change, negative = inhibition: active compounds read low. An outline of the steps:
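NADH formation kinetics: reaction with 30 uM PGE2 and 1 mM NAD+ (final), 20 nM enzyme, Tris-HCl pH 8 with Tween 20, after 15 min compound preincubation at room temperature. Fluorescence change, last versus first of five reads.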
For the molecule `Cc1nc2ccc(C(=O)N3CCN(c4ccccc4)CC3)cc2s1`, the activity change, negative = inhibition is -2.92%.

For `COc1cccc(NC(=S)NC(=O)c2c(Cl)c(C)nn2C)c1`, the activity change, negative = inhibition is -18.7%.

Regarding `O=C(Nc1nc(-c2ccncc2)cs1)C1COc2ccccc2O1` (configuration not stated), the Potency is 7.94 µM (active).

Take `O=C(Nc1ccccc1)OCc1cc(-c2ccc(Cl)cc2)on1`: the activity change, negative = inhibition was -7.01%.

For the molecule `COCCCNC(=S)NC(=O)c1ccc([N+](=O)[O-])cc1`, the activity change, negative = inhibition was -5.32%.

As for `O=C(CN1C(=O)c2ccccc2S1(=O)=O)N1CCc2ccccc21`, the activity change, negative = inhibition is -12.2%.

Turning to `CCS(=O)(=O)N1Cc2ccccc2CC1C(=O)Nc1nc2ccc(F)cc2s1` (configuration not stated), the activity change, negative = inhibition was -14%.

As for `FC(F)(F)Oc1ccc(NC(=S)NCc2ccccc2)cc1`, the activity change, negative = inhibition is -11.2%.

With `O=C(COc1nc2ccccc2nc1N1CCOCC1)NCC(F)(F)F`, the activity change, negative = inhibition is -9.54%.

`CC(Cc1cccs1)NC(=O)NC1CCCCC1` (configuration not stated): the activity change, negative = inhibition is -17.9%.

Consider `COc1ccccc1N1CCN(C(=O)c2cc(-c3ccc(Br)cc3)on2)CC1`, for which the activity change, negative = inhibition is -29.1%.

With `CCCNC(=O)NC(=O)COC(=O)CC(NC(N)=O)c1ccc(Cl)cc1` (configuration not stated), the activity change, negative = inhibition was -4.57%.

With `COc1cc(NC(=S)NNC(=O)CC(C)C)c(OC)cc1Cl`, the Potency is 31.6 µM (active).

In the case of `CCc1ccc(NC(=O)C(C)OC(=O)/C=C/c2cccc([N+](=O)[O-])c2)cc1` (configuration not stated), the activity change, negative = inhibition was -2.79%.

Turning to `COc1ccc(C(CCN(Cc2ccc(OC)c(OC)c2)C(=O)CCl)c2ccccc2)cc1` (configuration not stated), the Potency was 10 µM (active).

Turning to `CCCCNC(=O)c1ccccc1NC(=O)c1ccccc1N(C)S(C)(=O)=O`, the Potency was 25.1 µM (active).

In the case of `COc1ccc(C)cc1NC(=O)C(Sc1ccccc1)c1ccccc1` (configuration not stated), the activity change, negative = inhibition was -3.19%.

Consider `COc1ccc(S(=O)(=O)NC(C)C(=O)Nc2cccc([N+](=O)[O-])c2)cc1` (configuration not stated), for which the activity change, negative = inhibition was -10.4%.

For `CCN1C(=O)N[C@@H](CCc2ccccc2)C(C(=O)OC)=C1C`, the activity change, negative = inhibition is -3.92%.

As for `CCCCC(=O)Nc1ccc2c(c1)OCCO2`, the Potency is 25.1 µM (active).

As for `O=C(OCC(=O)c1cccs1)C1=COCCO1`, the activity change, negative = inhibition was -17.4%.

On to `O=C(COc1ccccc1)N1CCc2ccccc2C1`, for which the activity change, negative = inhibition was -7.89%.

Regarding `CCCN=C1NC(=O)C(CC(=O)NCCc2ccc(OC)c(OC)c2)S1` (configuration not stated), the activity change, negative = inhibition was -5.13%.

Turning to `CCOc1ccc(-c2n[nH]c(=S)n2/N=C/c2cc3c(cc2[N+](=O)[O-])OCO3)cc1`, the Potency is 3.55 µM (active).

As to `Cc1ccc(NC(=S)NC2CCCC2)cc1`, the activity change, negative = inhibition is -9.46%.

As to `COc1ccc(/C=C/C(=O)NC(=S)NN2CCCCC2c2cccnc2)cc1` (configuration not stated), the activity change, negative = inhibition was -29.9%.

`O=C(CSc1nc(-c2ccccc2)cs1)Nc1cccc([N+](=O)[O-])c1`: the activity change, negative = inhibition is -24.6%.

Take `Cc1ccc(C(=O)NC(=S)NCCN2CCOCC2)cc1`: the activity change, negative = inhibition is -5.64%.

On to `COCCNc1nc(N)c([N+](=O)[O-])c(NCCO)n1`, for which the activity change, negative = inhibition is -10.5%.

In the case of `O=C(Nc1nc2ccccc2s1)c1ccc2c(c1)OCO2`, the activity change, negative = inhibition was -20.6%.

Regarding `CCOC(=O)CNC(=O)CSc1nc2cccnc2n1CC`, the activity change, negative = inhibition is -17.6%.

With `O=C(CN(Cc1ccccc1)C(=O)c1ccc2c(c1)OCCO2)NCc1ccc2c(c1)OCO2`, the activity change, negative = inhibition was -6.78%.

For the molecule `Cc1c(C(=O)NCc2ccccc2)cnn1-c1ccccc1`, the Potency is 17.8 µM (active).

On to `Cc1ccc(C2CC(=O)NC(SCC(=O)OCc3ccccc3)=C2C#N)o1` (configuration not stated), for which the activity change, negative = inhibition is -25.8%.

Consider `O=C(Cc1ccc2c(c1)CCCC2)Nc1ccccc1Cl`, for which the Potency is 3.16 µM (active).

`CCN(C(=O)COc1cccnc1[N+](=O)[O-])C1CCS(=O)(=O)C1` (configuration not stated): the activity change, negative = inhibition was -10.7%.

Turning to `CCOc1ccc(Oc2nc(C)cc(OC)n2)nn1`, the activity change, negative = inhibition is -6.46%.

For the molecule `COc1ccc(C(=O)NC2(C(F)(F)F)NC(=O)N(CCCc3ccccc3)C2=O)c(OC)c1OC` (configuration not stated), the activity change, negative = inhibition was -2.88%.

Turning to `c1c2c(cc3sc(N4CCCCC4)nc13)OCCO2`, the Potency was 25.1 µM (active).

On to `C=CCn1c(CCNC(=O)c2cccs2)n[nH]c1=S`, for which the activity change, negative = inhibition is -27.1%.

As for `Nc1ccc(Oc2ccc(Cl)cc2)cc1`, the activity change, negative = inhibition is -8.65%.

Turning to `Cc1ccc2c(c1)C1CN(C)CCC1N2C(=O)c1ccccc1NS(=O)(=O)c1ccc(F)cc1C` (configuration not stated), the activity change, negative = inhibition was -6.43%.

As to `COc1ccc(C2C(C#N)=C(/N=C/N3CCOCC3)OC3=C2C(=O)CC(C)(C)C3)cc1OC` (configuration not stated), the activity change, negative = inhibition is -16.4%.

For the molecule `O=[N+]([O-])c1ccc(N/N=C2/CCCCC2c2ccccn2)c([N+](=O)[O-])c1` (configuration not stated), the activity change, negative = inhibition was -4.22%.

In the case of `COC(=O)C1=C(C(=O)OC)[C@@H]2Nc3ccccc3[C@@]23C[C@@H](C(=O)OC)N(S(=O)(=O)c2ccc([N+](=O)[O-])cc2)C3=N1`, the activity change, negative = inhibition was -10.9%.

With `COc1ccc(CNC(=O)CN(Cc2ccc(Cl)cc2)S(C)(=O)=O)cc1`, the activity change, negative = inhibition was -5.79%.

Regarding `CCC(=O)Nc1c(C)n[nH]c1C`, the activity change, negative = inhibition is -8.91%.

As to `S=C(NCc1ccc(Cl)cc1)NC1CCCCC1`, the activity change, negative = inhibition is -2.44%.

`O=C(O)c1cccc(N=NN2CCCCCC2)c1`: the activity change, negative = inhibition was -9.76%.

Regarding `COC(=O)c1ccc(CSc2nc3cc(Cl)ccc3o2)cc1`, the activity change, negative = inhibition was -20.6%.

For the molecule `COC(C(=O)NCc1ccccc1C)c1ccccc1` (configuration not stated), the activity change, negative = inhibition was -8.94%.

Take `Cc1ccc(NC(=O)CCC(=O)N/N=C/c2ccco2)c(C)c1`: the activity change, negative = inhibition is -2.23%.

Take `Cc1ccc(SCCC(=O)NC(C(C)C)C(C)C)cc1`: the Potency was 7.94 µM (active).

For `O=C(NC(Nc1nc2ccc([N+](=O)[O-])cc2s1)(C(F)(F)F)C(F)(F)F)c1ccccc1`, the activity change, negative = inhibition was -5.24%.

In the case of `O=c1c2ccccc2oc2nc(C3CCCCC3)n(Cc3ccco3)c(=O)c12`, the activity change, negative = inhibition was -6.04%.

Take `CCC(=O)Nc1sc(C(=O)N2CCCCC2)c(C)c1C#N`: the Potency is 4.47 µM (active).

Consider `Cc1cc(C)cc(Oc2nc3c(C)cccn3c(=O)c2/C=C(\C#N)C(=O)NC2CCS(=O)(=O)C2)c1` (configuration not stated), for which the activity change, negative = inhibition is -10.8%.

Consider `COc1ccc(-c2nc(CS(=O)CC(=O)N3CCc4ccccc4C3)c(C)o2)cc1` (configuration not stated), for which the activity change, negative = inhibition was -23.2%.

Take `Cc1cc(C)c(C#N)c(SCc2ccccc2C(=O)O)n1`: the activity change, negative = inhibition was -15%.

As to `CC1CCCC(NC(=O)CSc2nccn2C)C1C` (configuration not stated), the activity change, negative = inhibition was -27.8%.

`CCOc1c(Br)cc(/C=C2\C(=O)N(CCC#N)N=C2C)cc1OC`: the Potency was 5.01 µM (active).

Turning to `C/C(=N\NC(=O)c1ccccc1C)c1ccc(N2CCOCC2)cc1`, the activity change, negative = inhibition was -15.3%.

Take `Cc1c(NC(=O)Nc2ccccc2)cccc1[N+](=O)[O-]`: the activity change, negative = inhibition was -4.65%.

In the case of `Cc1ccc2[nH]c(=O)c(CC=C(Cl)Cl)c(C)c2c1`, the activity change, negative = inhibition was -6.58%.

On to `CCOc1ccc(NC(=O)COc2ccc(C(=O)NC3CCCc4ccccc43)cc2OC)cc1` (configuration not stated), for which the activity change, negative = inhibition is -12.8%.

In the case of `CC(=O)Nc1ccc(S(=O)(=O)NC2(C(F)(F)F)C(=O)Nc3c2c(=O)[nH]c(=O)n3Cc2ccccc2)cc1` (configuration not stated), the Potency was 17.8 µM (active).

In the case of `O=C1c2ccccc2C(O)N1Cc1ccccc1` (configuration not stated), the activity change, negative = inhibition is -28.7%.

`COc1ccc(COC(=O)N/N=C(\C)CC(=O)Nc2ccc(Cl)cc2)cc1`: the activity change, negative = inhibition is -4.69%.

Take `Cc1ccc2c(c1)N(C(=O)CCC(=O)N1CCc3ccccc3C1)CCO2`: the Potency is 14.1 µM (active).

For the molecule `CC(=O)NC1=NN(C(C)=O)C(C)(CCS(=O)(=O)c2ccc(Cl)c(Cl)c2)S1` (configuration not stated), the activity change, negative = inhibition is -9.18%.

Regarding `CCOC(=O)c1cccnc1NC(=O)c1ccncc1`, the activity change, negative = inhibition is -2.52%.

For `CCCCCCCC1=Cc2ccc(F)cc2C(C(C(=O)OC)C(=O)OC)N1C(=O)OC` (configuration not stated), the activity change, negative = inhibition was -2.63% and -13.1%.

As to `O=C(NCC1CCCO1)/C(=C/c1ccc(Cl)cc1)NC(=O)c1ccccc1` (configuration not stated), the activity change, negative = inhibition is -23%.

In the case of `C=CCNC(=O)c1cc2nc(C3CC3)cc(C(F)F)n2n1`, the activity change, negative = inhibition is -7.97%.

As to `COc1ccc(CCN(C(=O)COc2ccccc2)c2nc(-c3ccccc3)cs2)cc1OC`, the activity change, negative = inhibition is -5.33%.

For `O=C(Nc1cccc(C(=O)N2CCCC2)c1)c1ccccc1`, the activity change, negative = inhibition is -13.5%.

Consider `CSc1ccccc1NC(=O)Cc1ccc(Br)cc1`, for which the activity change, negative = inhibition is -10.6%.

Regarding `COc1ccc2[nH]cc(CCNc3ncnc4ccc(-c5ccccc5CN(C)C)cc34)c2c1`, the activity change, negative = inhibition is -13.3%.

With `c1ccc2c(c1)CSc1sccc1C2=C1CCNCC1`, the activity change, negative = inhibition is -1.18%.

With `O=C(NCCN1CCOCC1)c1ccc2c(c1)ncn2C1CCCC1`, the activity change, negative = inhibition is -2.32%.

Turning to `CCCC/C(C)=N/NC(=O)NC1CCCCC1`, the activity change, negative = inhibition was -6.12%.

In the case of `O=C(NC1CCCCC1)c1ccc(CNc2c(N3CCOCC3)c(=O)c2=O)cc1`, the Potency was 14.1 µM (active).

Turning to `CN(C)C(CNC(=O)c1ccc(S(=O)(=O)NCc2ccco2)cc1)c1ccccc1` (configuration not stated), the activity change, negative = inhibition was -10.1%.

`O=C(Nc1ccccc1)c1cc2ccccc2[nH]1`: the activity change, negative = inhibition is -6.75%.

As to `CC(=O)Oc1ccc(C(=O)Nc2nccs2)cc1`, the activity change, negative = inhibition was -13.6%.

For `COCCCNC(=O)c1ccc2c(c1)ncn2-c1ccccc1OC`, the Potency is 11.2 µM (active).

On to `C=CCNC(=O)/C(=C\c1cccc([N+](=O)[O-])c1)NC(=O)c1ccccc1`, for which the activity change, negative = inhibition was -14.6%.

With `CN(C)c1ccc(C(CNC(=O)c2ccc(F)cc2)c2c[nH]c3ccccc23)cc1` (configuration not stated), the activity change, negative = inhibition is -5.43%.

On to `N#C/C(=C/c1cccc([N+](=O)[O-])c1)c1nnc2n1CCCCC2`, for which the Potency is 20 µM (active).

On to `S=C1Nc2cc(Cl)ccc2Sc2ccccc21`, for which the activity change, negative = inhibition was -14%.

In the case of `O=C(Cn1[nH]c(=O)c2ccccc2c1=O)Nc1cccc(-c2nnc3n2CCCCC3)c1`, the Potency was 14.1 µM (active).

Consider `COc1ccc(C(=O)NNC(=S)NC(=O)c2ccccc2[N+](=O)[O-])cc1`, for which the activity change, negative = inhibition was -1.33%.

`CCC1(C(=O)c2ccccc2)C(c2cccc([N+](=O)[O-])c2)C1(C(=O)OC)C(=O)OC` (configuration not stated): the activity change, negative = inhibition is -4.68%.

Consider `CCOC(=O)/C(=N\Nc1cc(Cl)ccc1Cl)N1CCN(C)CC1`, for which the activity change, negative = inhibition is -8.38%.

For the molecule `CCc1cccc(NC(=O)CCC(=O)O)c1`, the activity change, negative = inhibition was 6.1%.

Take `O=C(Cn1nnc(-c2ccccc2)n1)NCc1ccc2c(c1)OCO2`: the activity change, negative = inhibition is -12.6%.

`COc1ccc(Cn2c(-c3ccc(Cl)cc3)c[n+]3ccccc23)cc1`: the activity change, negative = inhibition was 1.07%.

The record behind these values is PubChem BioAssay AID894 (National Center for Advancing Translational Sciences (NCATS), 2007).
